# From the supplement of paper PMC10849652
# The full data set covers some 8,800 targets. This sample favours those with a hit. About 0.5% of all pairs of compound and target were hits. Unmarked numbers belong to inactive results.
# Legend:
# Assay in all cases: log2 fold change, soluble protein after heating vs DMSO (PISA); higher = thermal stabilisation; K562 lysate, 10 uM; active = over 0.2 and 3.5 SD of the protein, either way, in both replicates (recomputed)
# [1] = compound: CS(=O)(=O)CCNCc1ccc(-c2ccc3ncnc(Nc4ccc(OCc5cccc(F)c5)c(Cl)c4)c3c2)o1 [lapatinib]
# In short: (§1)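 The values are log-two fold changes in thermal stability compared with solvent controls and come from duplicates. They were obtained by TMTpro 16plex LC-MS/MS, with channel sums equalised, on the supernatant after 21,000xg for 90 min. That supernatant came from crude K562 extract at 1 mg/mL protein treated with 10 μM compound for 30 min, heated for 3 min across 48°C-58°C, pooled and brought to 0.5% NP-40 at 4°C.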
# [2] = compound: CS(=O)(=O)N1CCN(Cc2cc3nc(-c4cccc5[nH]ncc45)nc(N4CCOCC4)c3s2)CC1 [pictilisib]
# In short: as §1
# [3] = compound: C[C@@H](Oc1cc(-c2cnn(C3CCNCC3)c2)cnc1N)c1c(Cl)ccc(F)c1Cl [crizotinib]
# In short: as §1
# [4] = compound: C[C@H](C1=CC=C(C=C1)C(=O)NC2=C3C=CNC3=NC=C2)N
# In short: as §1
# [5] = compound: Cc1cc(Nc2cc(CN3CCOCC3)c3nc(C)c(Cc4ccc(Cl)cc4F)n3n2)n[nH]1 [gandotinib]
# In short: as §1
# [6] = compound: Cc1ccc(-n2nc(C(C)(C)C)cc2NC(=O)Nc2ccc(OCCN3CCOCC3)c3ccccc23)cc1 [doramapimod]
# In short: as §1
# [7] = compound: Cc1ccc(NC(=O)c2ccc(CN3CC[C@H](N(C)C)C3)c(C(F)(F)F)c2)cc1Nc1nccc(-c2cncnc2)n1 [bafetinib]
# In short: as §1
# [8] = compound: Cc1cccc(CC(=O)N2CCc3c2ccc(-c2cn(C)c4ncnc(N)c24)c3F)n1
# In short: as §1
# [9] = compound: Cc1cn(-c2cc(NC(=O)c3ccc(C)c(Nc4nccc(-c5cccnc5)n4)c3)cc(C(F)(F)F)c2)cn1 [nilotinib]
# In short: as §1
# [10] = compound: Cc1nc(Nc2n[nH]c3c2CN(C(=O)N[C@H](CN(C)C)c2ccccc2)C3(C)C)c2sccc2n1
# In short: as §1
# [11] = compound: Cc1ncc(-c2ccnc(Nc3ccc(S(C)(=O)=O)cc3)n2)n1C(C)C
# In short: as §1
# [12] = compound: Cn1cc(CNCC2CCN(c3ncc(C(=O)NO)cn3)CC2)c2ccccc21 [quisinostat]
# In short: as §1
# [13] = compound: Cn1cncc1[C@@](N)(c1ccc(Cl)cc1)c1ccc2c(c1)c(-c1cccc(Cl)c1)cc(=O)n2C [tipifarnib]
# In short: as §1
# [14] = compound: NC(=O)Nc1cc(-c2cccc(F)c2)sc1C(=O)N[C@H]1CCCNC1
# In short: as §1
# [15] = compound: NC(=O)c1cnc(N[C@@H]2CCCC[C@@H]2N)nc1Nc1cccc(-n2nccn2)c1
# In short: as §1
# [16] = compound: NC1(c2ccc(-c3nc4ccn5c(=O)[nH]nc5c4cc3-c3ccccc3)cc2)CCC1
# In short: as §1
# [17] = compound: C[C@H](Nc1ncnc2nc[nH]c12)c1cc2cccc(Cl)c2c(=O)n1-c1ccccc1 [duvelisib]
# In short: as §1
# [18] = compound: Cc1cc(Nc2cc(N3CCN(C)CC3)nc(Sc3ccc(NC(=O)C4CC4)cc3)n2)n[nH]1 [tozasertib]
# In short: as §1
# [19] = compound: Cc1nc(Nc2ncc(C(=O)Nc3c(C)cccc3Cl)s2)cc(N2CCN(CCO)CC2)n1 [dasatinib]
# In short: as §1
# [20] = compound: Cn1cc(-c2ccc3c(c2)CCN3C(=O)Cc2cccc(C(F)(F)F)c2)c2c(N)ncnc21
# In short: as §1
# Sequence of UniProt Q9C0D2 (Q9C0D2 whole entry, looked up): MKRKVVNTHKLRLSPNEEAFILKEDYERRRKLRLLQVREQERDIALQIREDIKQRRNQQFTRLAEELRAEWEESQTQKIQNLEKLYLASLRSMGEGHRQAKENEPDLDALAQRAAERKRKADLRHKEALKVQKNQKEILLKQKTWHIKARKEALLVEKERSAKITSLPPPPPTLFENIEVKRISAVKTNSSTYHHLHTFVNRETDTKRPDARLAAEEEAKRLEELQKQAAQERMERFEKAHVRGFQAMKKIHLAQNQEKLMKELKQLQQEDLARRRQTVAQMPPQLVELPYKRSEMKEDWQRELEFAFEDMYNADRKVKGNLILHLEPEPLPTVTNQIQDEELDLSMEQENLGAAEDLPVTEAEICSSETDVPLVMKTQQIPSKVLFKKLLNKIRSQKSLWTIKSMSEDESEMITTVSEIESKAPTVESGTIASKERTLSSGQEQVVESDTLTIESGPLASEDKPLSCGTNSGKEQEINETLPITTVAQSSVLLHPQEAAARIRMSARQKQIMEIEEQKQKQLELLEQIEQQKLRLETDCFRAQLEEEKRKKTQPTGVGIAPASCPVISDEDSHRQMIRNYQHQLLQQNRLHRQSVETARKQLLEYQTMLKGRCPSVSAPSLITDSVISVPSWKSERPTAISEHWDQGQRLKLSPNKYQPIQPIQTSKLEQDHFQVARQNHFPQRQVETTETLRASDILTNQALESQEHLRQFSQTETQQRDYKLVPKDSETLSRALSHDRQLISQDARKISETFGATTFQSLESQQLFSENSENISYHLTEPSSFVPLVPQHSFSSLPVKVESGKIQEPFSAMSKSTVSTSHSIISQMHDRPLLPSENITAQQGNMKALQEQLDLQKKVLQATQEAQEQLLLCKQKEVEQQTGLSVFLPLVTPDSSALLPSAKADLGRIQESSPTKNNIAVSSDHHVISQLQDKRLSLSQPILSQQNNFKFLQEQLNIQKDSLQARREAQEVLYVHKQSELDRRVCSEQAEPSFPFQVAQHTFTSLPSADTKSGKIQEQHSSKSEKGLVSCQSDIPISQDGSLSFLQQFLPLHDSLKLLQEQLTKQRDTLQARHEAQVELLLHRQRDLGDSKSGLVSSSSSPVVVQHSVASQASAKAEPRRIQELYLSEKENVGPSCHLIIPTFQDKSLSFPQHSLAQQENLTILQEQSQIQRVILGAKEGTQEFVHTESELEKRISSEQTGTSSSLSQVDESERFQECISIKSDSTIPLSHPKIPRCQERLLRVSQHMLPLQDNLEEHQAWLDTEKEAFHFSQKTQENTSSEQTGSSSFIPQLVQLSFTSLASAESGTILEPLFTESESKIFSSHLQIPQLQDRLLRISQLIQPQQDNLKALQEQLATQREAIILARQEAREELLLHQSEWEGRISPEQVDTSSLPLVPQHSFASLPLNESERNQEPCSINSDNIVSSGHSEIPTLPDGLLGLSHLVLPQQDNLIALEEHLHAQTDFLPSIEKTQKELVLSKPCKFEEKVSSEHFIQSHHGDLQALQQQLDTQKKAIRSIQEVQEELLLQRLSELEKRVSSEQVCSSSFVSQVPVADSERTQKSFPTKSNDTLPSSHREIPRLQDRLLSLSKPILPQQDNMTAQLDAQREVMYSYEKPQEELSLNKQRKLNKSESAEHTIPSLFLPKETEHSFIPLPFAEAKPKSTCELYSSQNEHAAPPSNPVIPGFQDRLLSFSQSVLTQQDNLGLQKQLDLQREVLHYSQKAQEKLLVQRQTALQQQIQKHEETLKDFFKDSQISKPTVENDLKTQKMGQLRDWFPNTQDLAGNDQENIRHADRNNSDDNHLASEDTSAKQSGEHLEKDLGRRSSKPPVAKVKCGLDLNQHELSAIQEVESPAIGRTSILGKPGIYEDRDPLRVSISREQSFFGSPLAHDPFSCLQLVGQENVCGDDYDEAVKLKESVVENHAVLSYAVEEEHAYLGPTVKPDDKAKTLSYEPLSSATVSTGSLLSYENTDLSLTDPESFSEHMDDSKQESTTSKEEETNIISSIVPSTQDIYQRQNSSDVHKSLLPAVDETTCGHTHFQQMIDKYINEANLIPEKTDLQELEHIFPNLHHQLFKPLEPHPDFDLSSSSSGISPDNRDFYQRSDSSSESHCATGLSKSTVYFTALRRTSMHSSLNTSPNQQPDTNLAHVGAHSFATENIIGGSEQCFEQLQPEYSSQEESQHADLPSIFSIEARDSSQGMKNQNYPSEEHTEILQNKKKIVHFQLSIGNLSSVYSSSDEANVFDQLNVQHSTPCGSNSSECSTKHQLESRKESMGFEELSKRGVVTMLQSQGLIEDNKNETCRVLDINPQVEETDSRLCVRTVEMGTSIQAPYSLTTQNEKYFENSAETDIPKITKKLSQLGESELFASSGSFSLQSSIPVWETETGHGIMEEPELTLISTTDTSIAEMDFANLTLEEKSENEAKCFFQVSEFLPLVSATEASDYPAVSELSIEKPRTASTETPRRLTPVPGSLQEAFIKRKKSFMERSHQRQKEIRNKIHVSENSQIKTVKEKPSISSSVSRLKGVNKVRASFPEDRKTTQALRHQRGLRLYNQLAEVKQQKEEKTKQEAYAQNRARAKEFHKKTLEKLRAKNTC
# Sequence of UniProt Q15834 (Q15834 whole entry, looked up): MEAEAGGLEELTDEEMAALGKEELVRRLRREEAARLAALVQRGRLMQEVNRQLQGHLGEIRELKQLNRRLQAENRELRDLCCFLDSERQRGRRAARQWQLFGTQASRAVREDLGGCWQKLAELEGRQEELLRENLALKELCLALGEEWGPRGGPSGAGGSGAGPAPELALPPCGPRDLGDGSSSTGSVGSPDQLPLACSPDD
# Sequence of UniProt P04632 (P04632 whole entry, looked up): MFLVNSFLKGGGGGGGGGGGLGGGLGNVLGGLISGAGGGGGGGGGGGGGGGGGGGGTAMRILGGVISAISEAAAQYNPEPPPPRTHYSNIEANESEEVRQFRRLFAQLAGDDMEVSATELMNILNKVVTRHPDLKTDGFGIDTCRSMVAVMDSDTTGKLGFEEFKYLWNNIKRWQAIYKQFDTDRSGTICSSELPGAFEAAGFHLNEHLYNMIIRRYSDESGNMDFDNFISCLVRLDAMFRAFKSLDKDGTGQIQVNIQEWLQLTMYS
# Sequence of UniProt Q8TDI0 (Q8TDI0 whole entry, looked up): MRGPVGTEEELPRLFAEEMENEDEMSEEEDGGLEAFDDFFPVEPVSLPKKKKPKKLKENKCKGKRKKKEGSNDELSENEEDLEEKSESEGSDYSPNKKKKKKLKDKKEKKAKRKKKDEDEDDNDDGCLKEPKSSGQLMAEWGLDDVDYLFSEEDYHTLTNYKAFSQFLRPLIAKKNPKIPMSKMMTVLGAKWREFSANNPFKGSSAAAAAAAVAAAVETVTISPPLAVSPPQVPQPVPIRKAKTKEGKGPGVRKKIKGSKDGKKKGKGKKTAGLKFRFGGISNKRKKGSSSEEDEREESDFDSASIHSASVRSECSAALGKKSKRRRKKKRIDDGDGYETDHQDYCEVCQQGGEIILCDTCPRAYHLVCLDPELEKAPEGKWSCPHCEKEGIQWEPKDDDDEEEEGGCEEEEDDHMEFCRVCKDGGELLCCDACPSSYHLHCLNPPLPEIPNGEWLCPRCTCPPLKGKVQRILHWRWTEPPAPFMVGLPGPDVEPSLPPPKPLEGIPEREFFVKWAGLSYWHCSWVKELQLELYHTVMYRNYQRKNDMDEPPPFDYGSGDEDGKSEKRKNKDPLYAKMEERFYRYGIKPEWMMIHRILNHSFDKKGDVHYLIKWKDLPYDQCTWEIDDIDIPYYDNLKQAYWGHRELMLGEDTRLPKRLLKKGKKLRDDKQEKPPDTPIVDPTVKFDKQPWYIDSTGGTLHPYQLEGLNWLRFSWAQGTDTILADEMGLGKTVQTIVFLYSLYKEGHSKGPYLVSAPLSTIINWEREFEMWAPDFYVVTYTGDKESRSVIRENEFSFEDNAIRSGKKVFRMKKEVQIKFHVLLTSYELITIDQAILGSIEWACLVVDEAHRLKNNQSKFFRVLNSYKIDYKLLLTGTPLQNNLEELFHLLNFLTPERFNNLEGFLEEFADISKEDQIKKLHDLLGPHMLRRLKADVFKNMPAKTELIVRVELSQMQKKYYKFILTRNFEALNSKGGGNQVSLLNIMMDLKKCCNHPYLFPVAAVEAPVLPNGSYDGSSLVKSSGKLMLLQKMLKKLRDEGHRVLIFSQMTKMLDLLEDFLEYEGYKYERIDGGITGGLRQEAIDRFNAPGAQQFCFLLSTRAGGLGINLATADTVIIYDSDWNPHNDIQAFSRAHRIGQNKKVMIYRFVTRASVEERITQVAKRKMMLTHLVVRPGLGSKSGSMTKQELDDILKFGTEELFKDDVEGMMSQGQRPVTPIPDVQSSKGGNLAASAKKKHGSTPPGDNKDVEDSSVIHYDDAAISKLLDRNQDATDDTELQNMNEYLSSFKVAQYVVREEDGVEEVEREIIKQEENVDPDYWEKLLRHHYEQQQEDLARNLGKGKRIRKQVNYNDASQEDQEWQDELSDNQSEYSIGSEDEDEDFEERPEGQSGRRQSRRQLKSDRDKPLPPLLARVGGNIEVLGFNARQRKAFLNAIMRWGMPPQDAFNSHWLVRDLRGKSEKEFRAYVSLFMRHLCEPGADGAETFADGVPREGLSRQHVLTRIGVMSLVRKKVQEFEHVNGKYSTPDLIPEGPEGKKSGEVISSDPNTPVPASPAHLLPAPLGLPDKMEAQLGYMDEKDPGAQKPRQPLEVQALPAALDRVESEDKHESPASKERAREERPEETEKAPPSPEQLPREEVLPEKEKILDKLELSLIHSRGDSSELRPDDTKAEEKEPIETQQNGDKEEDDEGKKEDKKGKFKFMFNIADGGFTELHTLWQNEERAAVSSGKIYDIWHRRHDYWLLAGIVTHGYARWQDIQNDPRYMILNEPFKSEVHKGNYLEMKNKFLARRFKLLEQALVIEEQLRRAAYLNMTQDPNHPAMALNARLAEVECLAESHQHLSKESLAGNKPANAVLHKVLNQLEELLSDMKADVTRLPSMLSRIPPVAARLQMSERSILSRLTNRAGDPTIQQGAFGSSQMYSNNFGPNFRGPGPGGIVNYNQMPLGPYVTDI
Target,log2 fold change [1],log2 fold change [2],log2 fold change [3],log2 fold change [4],log2 fold change [5],log2 fold change [6],log2 fold change [7],log2 fold change [8],log2 fold change [9],log2 fold change [10],log2 fold change [11],log2 fold change [12],log2 fold change [13],log2 fold change [14],log2 fold change [15],log2 fold change [16],log2 fold change [17],log2 fold change [18],log2 fold change [19],log2 fold change [20]
ATF7IP2 (UniProt Q5U623),-0.03,0.05,-0.215,0.05,0.027,0.073,-0.023,-0.155,-0.003,0.008,-0.089,-0.336 (active),-0.064,0.001,0.036,-0.127,,,,
CAPNS1 (UniProt P04632),0.064,0.024,0.047,-0.21,0.15,0.079,0.016,0.005,-0.007,0.027,-0.002,0.078,0.017,-0.077,-0.05,0.01,-0.015,-0.042,0.035,-0.014
C3 (UniProt P01024),0.011,-0.01,0.042,-0.095,0.044,-0.006,0.019,0.019,0.001,0.027,-0.006,-0.085,0.027,-0.025,-0.066,0.012,-0.073,0.068,0.069,-0.022
CARD9 (UniProt Q9H257),-0.048,-0.035,-0.053,-0.016,-0.032,0.032,-0.145,0.03,0.047,-0.037,0.028,-0.032,-0.035,0.005,0.034,-0.007,-0.009,0.022,-0.017,0
C3orf33 (UniProt Q6P1S2),0.09,0.059,-0.051,-0.541,0.14,-0.025,-0.046,0.263,-0.105,-0.15,0.009,-0.14,0.007,0.274,0.094,0.123,0.101,,-0.013,-0.072
CHD5 (UniProt Q8TDI0),0.028,0.007,-0.03,0,0.001,0.034,-0.042,-0.002,-0.007,0.021,-0.022,-0.082,0.005,0.02,-0.019,0.01,-0.056,-0.074,0.038,0.007
C18orf25 isoform 2 (UniProt Q96B23),-0.001,-0.235,,-0.017,0.061,,-0.025,-0.021,-0.026,-0.115,-0.291,,0.076,,0.01,-0.071,0.017,0.001,-0.025,-0.056
ATE1 (UniProt O95260),-0.03,-0.047,-0.068,0.032,-0.019,0.043,-0.039,0.009,,,,0.019,,-0.093,0.026,,,,,
C12orf45 (UniProt Q8N5I9),-0.027,-0.031,0.042,-0.269 (active),0.148,-0.023,0.001,0.072,-0.026,-0.003,-0.017,-0.019,-0.014,-0.015,0,0.024,-0.014,-0.044,0.019,0.035
CCDC85B (UniProt Q15834),0,-0.042,0.006,-0.016,-0.032,0.098,0.054,0.011,,,,0.086,,0.044,-0.225,0.188,0.081,0.248,0.066,-0.034
CDK11A (UniProt Q9UQ88),0.104,-0.02,0.092,0.049,0.122,-0.072,-0.033,-0.093,-0.007,0.053,0.085,-0.031,-0.029,0.035,-0.029,-0.034,-0.003,,-0.016,-0.001
CASP9 (UniProt P55211),0.003,0.011,-0.047,-0.036,-0.027,0.009,-0.069,0.082,-0.004,0.006,-0.012,-0.056,0.005,0.056,-0.011,0.007,0.036,0.017,-0.055,-0.013
BTK isoform 2 (UniProt Q06187),-0.015,-0.041,,-0.148,0.101,0.031,-0.043,0.178,0.016,-0.002,0.015,-0.05,-0.021,0.294 (active),0.032,-0.049,0.018,-0.012,,-0.005
CEP295 isoform 3 (UniProt Q9C0D2),-0.038,0.057,0.004,-0.365 (active),0.058,0.059,0.031,0.072,0.016,0.046,0.006,0.017,0.062,-0.038,0.14,0.046,,0.111,,
BTRC (UniProt Q9Y297),0.01,-0.008,,0.018,0.073,,-0.027,0.065,0.006,0.02,-0.003,,0.02,,0.059,0.031,,-0.01,,
CCNH (UniProt P51946),0.005,-0.012,0.012,0.026,-0.002,0.037,-0.022,-0.023,-0.013,0.106,-0.001,0.016,-0.043,-0.009,0.026,0.013,0.072,0.013,0.03,0.015
BICRA (UniProt Q9NZM4),-0.099,0.052,-0.059,-0.027,0.171,0.014,0.078,0.133,,,,0.037,,-0.004,0.054,-0.382,0.105,,0.088,-0.1
CDC25C (UniProt P30307),-0.118,-0.025,,-0.049,-0.109,-0.003,0.038,0.013,0.039,-0.037,-0.048,0.056,-0.004,0.025,0.015,0.05,-0.021,0.03,0.042,0.004
